Shown are actives, neighbours in structure and some others; about 7.3% of the full set was active somewhere.
SMN2 splice up: enhancers of SMN2 splice variant expression | HEK293 SMN2-luciferase splicing reporter, luminescence, 30-36 h | Potency, µM (series often up to 46.1 µM), inactives show at the highest dose activity change, positive = activation, actives largely listed as activators | hit rate 2.8% among 210,000 | AID 1458; further: % of control where 0% means no effect; nearly all actives have a fitted effect of over 55% in size
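HEK293 cells carry an SMN2 minigene-luciferase reporter in which exon 7 inclusion puts luciferase in frame. Cells were seeded at 2000 cells/well, attached for 10-12 hours, then exposed to compounds for 30-36 hours at 37C before ONE-Glo luminescence.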
ELG1 genotoxic: inducers of genotoxicity in HEK293T ELG1-luciferase cells; HEK293T ELG1-luciferase reporter, luminescence, 16 h; Potency, µM (top dose mostly 46 µM), for the others: at the top dose activity change, positive = activation, most hits filed as activators; hit rate 1.3% among 330,000; further: % of control where 0% means no effect; nearly all actives have a fitted effect of over 60% in size
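Luminescence read-out: rising ELG1-luciferase signal, reflecting elevated ELG1 protein under genetic stress, flags genotoxic compounds. Cells were treated for 16 hr at 37 °C before ONE-Glo detection.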
FLuc counter: inhibits or activates purified firefly luciferase, miR-21 counter-screen; P08659; purified FLuc, Km substrates, luminescence inhibition; Potency, µM (highest dose often 57.5 µM), for inactives: top-dose activity change, negative = inhibition, usual class: inhibitors; hit rate 6.9% among 360,000; AID 588342;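 further: plate controls were vehicle for no effect and reference inhibitor for full effect; nearly all actives have a fitted effect of over 55% in size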
Target sequence (P08659 whole entry, looked up): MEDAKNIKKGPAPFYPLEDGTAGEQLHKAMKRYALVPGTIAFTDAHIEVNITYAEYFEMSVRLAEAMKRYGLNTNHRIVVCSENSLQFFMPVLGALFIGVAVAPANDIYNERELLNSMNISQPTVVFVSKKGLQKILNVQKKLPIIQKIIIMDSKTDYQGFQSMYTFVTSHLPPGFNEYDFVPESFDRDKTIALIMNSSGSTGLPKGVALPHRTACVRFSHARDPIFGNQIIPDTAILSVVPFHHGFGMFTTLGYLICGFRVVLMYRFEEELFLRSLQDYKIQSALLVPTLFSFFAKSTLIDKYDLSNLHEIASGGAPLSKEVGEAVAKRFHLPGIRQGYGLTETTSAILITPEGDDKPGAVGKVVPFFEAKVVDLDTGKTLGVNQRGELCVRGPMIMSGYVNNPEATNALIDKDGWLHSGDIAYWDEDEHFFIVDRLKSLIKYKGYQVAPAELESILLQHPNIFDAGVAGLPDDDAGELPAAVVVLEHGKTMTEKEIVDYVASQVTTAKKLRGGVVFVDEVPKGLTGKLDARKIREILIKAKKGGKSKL
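Biochemical qHTS of compounds, final roughly 60 µM downward over six points, against 10 nM purified firefly luciferase using Km concentrations of substrates (10 uM D-luciferin, 10 uM ATP) in Tris acetate pH 7.5 buffer; luminescence output.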
Rab9 prom act: activates the Rab9 promoter | hit rate 2.8% among 320,000 | AID 485297 | Potency, µM (highest dose often 9.22 µM), inactives show top-dose activation, negative = inhibition, hits mostly activators | Huh7 Rab9 promoter-luciferase reporter, luminescence, 24 h; further: % of control where 0% means no effect; nearly all actives have a fitted effect of over 60% in size
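Cells were plated at 1500 per well in reduced-serum medium with 10% FBS and left 2 h. Compound in DMSO was then added for 24 h at 37 °C. Reporter signal was read by luminescence after 10 min with luciferase detection reagent.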
NPC1 prom act: activates the NPC1 promoter; Potency, µM (top dose mostly 9.22 µM), inactives show at the highest dose activation, usual class: activators; hit rate 2.4% among 320,000; Huh7 NPC1 promoter luciferase reporter, 24 h; further: % of control where 0% means no effect; nearly all actives have a fitted effect of over 60% in size
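Compounds in DMSO were transferred onto Huh7 NPC1-luciferase reporter cells pre-incubated 2 h; after 24 h at 37 °C, Amplite reagent was dispensed and luminescence recorded 10 min later.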
p53 reactivator: re-activators of mutant p53 | H1299 p53-A138V BP100-luciferase reporter, luminescence, 24 h | AID 504706 | Potency, µM (highest dose often 92.2 µM), inactives show at the highest dose activity change, positive = activation, usual class: activators | hit rate 0.063% among 320,000; further: % of control where 0% means no effect; nearly all actives have a fitted effect of over 45% in size
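H1299 (p53-null), stable ts p53-A138V + BP100-Luc; 1000 cells/well, Opti-MEM/10% FBS; cpd 4 pt, 1:5; 24 h, 37 deg C, 5% CO2; detection reagent 10 min RT; luminescence.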
An asterisk follows results filed as active; [ ] = remark or other dose. The call rests on the fitted dose curve; in most records, active means well fitted curve in the direction sought with a large enough effect; inconclusive means small, poorly fitted or top-dose-only effect, or another doubt; inactive means no such curve, though single readings can be large; an effect the other way counts as inactive or inconclusive. Potency means the concentration at half of the fitted maximal effect.

Screening CC/C(=N\Nc1ccccc1)c1c(O)n(C)c(=O)n(C)c1=O returned SMN2 splice up -39.4%, ELG1 genotoxic -0.4%, FLuc counter -1.5%, Rab9 prom act -12.9%, NPC1 prom act 0.8% and p53 reactivator -2.8%.
Screening CN1C(=O)C(=Cc2ccc(SC3CCCCC3)o2)C(=O)N(C)C1=O returned SMN2 splice up -12.8%, ELG1 genotoxic 15.1%, FLuc counter 16.9µM*, Rab9 prom act -0.9%, NPC1 prom act -3.7% and p53 reactivator -0.6%.
`O=C(Nc1ccccc1)Oc1ccccc1` gave SMN2 splice up 25.0%, ELG1 genotoxic 4.3%, FLuc counter -10.9%, Rab9 prom act 1.4%, NPC1 prom act -2.6% and p53 reactivator 7.6%.
CC(=O)OCC[N+](C)(C)C was read as SMN2 splice up -21.5%, ELG1 genotoxic -2.9%, FLuc counter 2.8%, Rab9 prom act -35.3%, NPC1 prom act 0.2% and p53 reactivator 3.3%.
`COC[C@]12CN(C=O)C3C4C(OC)C1[C@@]3(C1CC3(O)C(OC)C(O)C4(OC(C)=O)C1C3OC(=O)c1ccccc1)[C@@H](OC)CC2O` (some centres undefined) gave SMN2 splice up -1.6%.
`CCC(=O)Nc1ccc(Cl)c(Cl)c1` gave SMN2 splice up -14.1%.
`CN1C(=O)C(=Cc2c(OCc3cnc(Cl)s3)ccc3ccccc23)C(=O)N(C)C1=O` gave SMN2 splice up 2.9%, ELG1 genotoxic inconclusive, FLuc counter 19µM*, Rab9 prom act inconclusive, NPC1 prom act 22.4% and p53 reactivator inconclusive.
For O=C(CSc1ccccc1)N1CCC2(CC1)OCCO2 the results were SMN2 splice up 12.6µM*, ELG1 genotoxic 10.3µM*, FLuc counter inconclusive, Rab9 prom act inconclusive, NPC1 prom act inconclusive and p53 reactivator inconclusive.
Screening CN(C)CS/C(N)=N/[C@H](O)C(Cl)(Cl)Cl returned SMN2 splice up 11.1%[9.22 µM].
For COc1ccc(CCN2CCCC(CN(C)C(=O)c3cc(C)oc3C)C2)cc1 (centres undefined) the results were ELG1 genotoxic 18.3µM*, FLuc counter 13.5µM*, Rab9 prom act 2.24µM*, NPC1 prom act 2.51µM* and p53 reactivator 35.5µM*.
`COc1cc(/C=C/C(=O)c2c(O)n(CCc3ccccc3)c(=O)[nH]c2=O)ccc1O` gave SMN2 splice up -63.1%, ELG1 genotoxic -3.4%, FLuc counter 6.75µM*, Rab9 prom act -7.7%, NPC1 prom act -1.2% and p53 reactivator inconclusive.
O=C(c1ccc(CNS(=O)(=O)c2ccc(Br)cc2)cc1)N1CCC2(CC1)OCCO2 was read as SMN2 splice up -31.9%, ELG1 genotoxic -4.7%, FLuc counter 6.3%, Rab9 prom act -5.8%, NPC1 prom act -3.0% and p53 reactivator -6.2%.
For CC(C)(C)c1csc(NC(=O)Nc2ccccc2)n1 the results were SMN2 splice up 7.94µM*, ELG1 genotoxic -0.9%, FLuc counter 3.38µM*, Rab9 prom act 1.78µM*, NPC1 prom act 3.98µM* and p53 reactivator inconclusive.
CC(=O)C1=NOC(CNc2ncc(C(F)(F)F)cc2Cl)C1 (centres undefined) was read as SMN2 splice up 18.4%, ELG1 genotoxic inconclusive, FLuc counter 26.9µM*, Rab9 prom act inconclusive, NPC1 prom act 18.4% and p53 reactivator 0.4%.
`CCCOC(=O)c1cc2c(cn1)[nH]c1ccccc12` gave SMN2 splice up 28.2µM*.
`Cc1cccc(N2C(=O)NC(=O)/C(=C\c3ccc(N4CCOCC4)cc3)C2=O)c1` gave ELG1 genotoxic 0.0%, FLuc counter inconclusive, Rab9 prom act 0.9%, NPC1 prom act -5.5% and p53 reactivator 1.1%.
CC(C)Oc1ccc(CNC(=O)Oc2ccccc2)cc1 was read as ELG1 genotoxic 5.2%, FLuc counter 6.75µM*, Rab9 prom act 3.16µM* and NPC1 prom act 3.55µM*.
`Cc1ccc(-n2c(O)c(/C=N/NC(=O)c3ccncc3)c(=O)[nH]c2=O)cc1C` gave SMN2 splice up inconclusive, ELG1 genotoxic 4.2%, FLuc counter 0.0%, Rab9 prom act -6.1%, NPC1 prom act 0.1% and p53 reactivator -0.1%.
Screening Clc1nc(Cl)nc(Nc2ccccc2Cl)n1 returned SMN2 splice up 6.0%.
For CC(Cl)CCl (centres undefined) the results were SMN2 splice up 8.7%.
Screening Cn1nc(OC(=O)Nc2ccccc2)cc1C(F)(F)F returned SMN2 splice up 17.4%, ELG1 genotoxic 13.1%, FLuc counter 16.9µM*, Rab9 prom act 28.8%, NPC1 prom act inconclusive and p53 reactivator inconclusive.
For CC(=O)[O-].CC(=O)[O-].O.O.[Cd+2] the results were SMN2 splice up -51.0%.
For Cc1cccc(N2C(=O)NC(=O)/C(=C/c3ccc(-c4ccc(C(=O)O)c(Cl)c4)o3)C2=O)c1 the results were SMN2 splice up 13.4%, ELG1 genotoxic 10.5%, FLuc counter 6.01µM*, Rab9 prom act -2.3%, NPC1 prom act -6.4% and p53 reactivator 1.3%.
Screening Clc1ccc(C(c2ccccc2Cl)C(Cl)(Cl)Cl)cc1 (centres undefined) returned SMN2 splice up -1.1%.
CN(C(=O)Oc1ccc(C(C)(C)C)cc1)c1ccccc1 was read as SMN2 splice up 11.7%, ELG1 genotoxic inconclusive, FLuc counter 23.9µM*, Rab9 prom act inconclusive, NPC1 prom act 20.0% and p53 reactivator -11.0%.
For COc1ccccc1N(CC(=O)NC1CCCC1)C(=O)c1cnn(C(C)C)c1 the results were SMN2 splice up inconclusive, ELG1 genotoxic 11.1%, FLuc counter 15.1µM*, Rab9 prom act inconclusive, NPC1 prom act inconclusive and p53 reactivator 23.8%.
`C/C(=N\NC(=S)Nc1ccccc1)c1c(O)n(C)c(=O)n(C)c1=O` gave SMN2 splice up 28.1%, ELG1 genotoxic 6.6%, FLuc counter 12µM*, Rab9 prom act -1.9%, NPC1 prom act 6.3% and p53 reactivator inconclusive.
For Cn1nnc2cc(NC(=O)Nc3cccc(Cl)c3)ccc21 the results were ELG1 genotoxic inconclusive, FLuc counter inconclusive, Rab9 prom act 1.41µM*, NPC1 prom act 2µM* and p53 reactivator 1.9%.
`O=S(=O)(O)F` gave SMN2 splice up -19.3%.
For Cc1ccc(C2(c3ccc(C)c(O)c3C)CCN(C)CC2)c(C)c1O the results were SMN2 splice up -5.2%[9.22 µM].
